Inconclusive results are not listed. Active and inactive are the calls of the source. Unless noted, calls follow the shape of the dose curve; as a rule, active = well fitted curve in the direction sought with a large enough effect in the repeat runs; inconclusive = weak or mixed curves; inactive = no such curve, though single readings can be large; an effect the other way counts as inactive or inconclusive.
Columns and labels:
[1] = qHTS assay for small molecule agonists of the p53 signaling pathway (AID 651631; calls by dose curve; also: nearly all actives have a fitted effect of over 15% in size)
Outline: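 p53RE-bla HCT-116 cells; compounds 16 h, 37 °C; LiveBLAzer B/G FRET substrate 2 h RT; fluorescence intensity read-out, qHTS format.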

[2] = qHTS assay for small molecules that induce genotoxicity in human embryonic kidney cells expressing luciferase-tagged ATAD5 (AID 651632); also: nearly all actives have a fitted effect of over 15% in size
Outline: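 HEK293T cells carrying luciferase-tagged ATAD5 were given compound or DMSO vehicle and incubated 16 hr at 37C, 5% CO2. Luciferase activity was read after 30 min at room temperature with Amplite; a rise signals genotoxic stress.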

[3] = qHTS assay for small molecule agonists of the p53 signaling pathway - cell viability (AID 651633; calls by dose curve;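 also: p53RE-bla HCT reporter cells with a stable beta-lactamase p53 reporter; series mostly up to about 83 µM; nearly all actives have a fitted effect of over 30% in size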)
Outline: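 Viability counter-read: CellTiter-Glo luminescence (30 min, room temperature) in the same p53RE-bla plates. These plates had been exposed to compounds for 16 h at 37 C.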

[4] = qHTS assay for small molecules that induce genotoxicity in human embryonic kidney cells expressing luciferase-tagged ATAD5 - cell viability (AID 651634; calls by dose curve; also: nearly all actives have a fitted effect of over 25% in size)
Outline: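 HEK293T cells carrying luciferase-tagged ATAD5, 2,000 cells/well, exposed to compound for 15.5 hr at 37C. Viability read as live-cell protease activity by CellTiter-Fluor fluorescence after 30 min at 37C.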

[5] = qHTS assay for small molecule disruptors of the mitochondrial membrane potential - cell viability (AID 720634; calls by dose curve;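 also: human HepG2 liver cancer cells; series mostly up to about 83 µM; nearly all actives have a fitted effect of over 20% in size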)
Outline: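 HepG2 cells, 2,000 per well, attached overnight, then treated 1 hr at 37 C, 5% CO2. Viability read as ATP by CellTiter-Glo luminescence after 30 min at room temperature. Read in the same wells as the m-MPI membrane-potential dye assay.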

[6] = qHTS assay to test for compound auto fluorescence at 590 nm (red) in HepG2 cells (AID 720674)
Outline: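 1 hr compound incubation on HepG2 cells, 37 C, 5% CO2; plate read ex 540 nm / em 590 nm; intensities reported as Rose Bengal sodium equivalents.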

[7] = qHTS assay to test for compound auto fluorescence at 535 nm (green) in HepG2 cells (AID 720675)
[8] = qHTS assay to test for compound auto fluorescence at 460 nm (blue) in HEK293 cells (AID 720678)
Outline: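 After cell attachment (4-5 hr, 37C), compounds were pinned onto HEK293 monolayers in 10% dialyzed FBS medium. The blue channel (405/460 nm) was read following overnight culture. Equivalency was calculated against triamterene.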

[9] = qHTS assay for small molecule disruptors of the mitochondrial membrane potential (AID 720635); also: potency is read from the fitted curve at half-maximal effect
Outline: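 Mitochondrial membrane potential tracked with Mito-MPS dye, red aggregates (ex 540/em 590 nm) against green monomers (ex 490/em 535 nm). Compound treatment 1 hr at 37C, dye 30 min in HepG2.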

[10] = qHTS assay to test for compound auto fluorescence at 590 nm (red) in HEK293 cells (AID 720679)
Outline: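 Plates of HEK293 cells (10% dialyzed FBS) are treated with 23 nL compound or DMSO vehicle after a 4-5 hr attachment period, incubated overnight at 37C, and read for red fluorescence at 540/590nm.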

Measured: Potency

C=CCOc1ccc(CC(=O)O)cc1Cl
not listed: [9] | [10]
inactive: all other assays above

CCCCCCCCCCCCCCCCCC(=O)OCCO
inactive: all assays above

C[N+]1(C)CCN(CC(O)(c2ccccc2)C2CCCCC2)CC1 (stereo not given)
not listed: [7]
inactive: all other assays above

CC(O)[C@@H]1NC(=O)[C@H](CCCCN)NC(=O)[C@@H](Cc2c[nH]c3ccccc23)NC(=O)[C@H](Cc2ccccc2)NC(=O)[C@@H](NC(=O)[C@H](N)Cc2ccccc2)CSSC[C@@H](C(=O)N[C@H](CO)[C@@H](C)O)NC1=O (stereo not given in full)
not listed: [9] | [10]
inactive: all other assays above

COC(=O)[C@H]1[C@H]2C[C@@H]3c4[nH]c5cc(OC)ccc5c4CCN3C[C@H]2C[C@H](OC)[C@@H]1OC
not listed: [8]
inactive: all other assays above

CCC(C)(C)OC(=O)N[C@@H](Cc1c[nH]c2ccccc12)C(=O)N[C@@H](CCSC)C(=O)N[C@@H](CC(=O)O)C(=O)N[C@@H](Cc1ccccc1)C(N)=O
not listed: [7]
inactive: all other assays above

CCC(c1ccccc1)c1noc(CCN(CC)CC)n1 (stereo not given)
inactive: all assays above

CC(=O)O[C@H]1C[C@@H]2CC[C@@H]3[C@H](CC[C@@]4(C)[C@H]3C[C@H](N3CC[N+](C)(C)CC3)[C@@H]4OC(C)=O)[C@@]2(C)C[C@@H]1N1CC[N+](C)(C)CC1
inactive: all assays above

CC(O)CN(C)C (stereo not given)
not listed: [9]
inactive: all other assays above

COc1ccc(-c2noc(CC(=O)O)c2-c2ccc(OC)cc2)cc1
not listed: [7] | [9]
inactive: all other assays above

CCCN(CC)C(CC)C(=O)Nc1c(C)cccc1C (stereo not given)
not listed: [9]
inactive: all other assays above

NCc1ccccc1CC(=O)N[C@@H]1C(=O)N2C(C(=O)O)=C(CSc3nnnn3CC(=O)O)CS[C@H]12
not listed: [9]
inactive: all other assays above

Nc1c(Br)cc(Br)cc1CNC1CCC(O)CC1 (stereo not given)
not listed: [7] | [9]
inactive: all other assays above

CCCC(=O)N1CCCN(c2nc(N)c3cc(OC)c(OC)cc3n2)CC1
not listed: [9]
inactive: all other assays above

Cc1nnc(C(C)C)n1C1C[C@H]2CC[C@@H](C1)N2CC[C@H](NC(=O)C1CCC(F)(F)CC1)c1ccccc1 (stereo not given in full)
not listed: [9]
inactive: all other assays above

CC(=O)N[C@@H]1C(O[C@H]2O[C@H](C(=O)O)C(O)[C@H](O)[C@H]2O)[C@H](O)[C@@H](CO)O[C@H]1O[C@@H]1C(C(=O)O)O[C@@H](O[C@H]2[C@H](O)[C@@H](CO)OC(O)[C@@H]2NC(C)=O)[C@H](O)[C@H]1O (stereo not given in full)
not listed: [9]
inactive: all other assays above

COc1cc2[nH]c(C)c(CCN3CCN(c4ccccc4)CC3)c2cc1OC
not listed: [9]
inactive: all other assays above

C=C1c2c(Cl)ccc(O)c2C(O)=C2C(=O)[C@]3(O)C(O)=C(C(N)=O)C(=O)[C@@H](N(C)C)[C@@H]3[C@@H](O)[C@H]12
not listed: [9]
inactive: all other assays above

CCOC(=O)Nc1ccc2c(c1)N(C(=O)CN(C)C)c1ccccc1CC2
not listed: [9]
inactive: all other assays above

O=C(Cc1cccs1)N[C@@H]1C(=O)N2C(C(=O)[O-])=C(C[n+]3ccccc3)CS[C@H]12
not listed: [9]
inactive: all other assays above

COc1ccc(CCNC[C@H](O)c2ccc(O)cc2)cc1OC
not listed: [7] | [9]
inactive: all other assays above

C=C1CC2C3CCC4=CC(=O)C=C[C@]4(C)[C@@]3(F)[C@@H](O)C[C@]2(C)[C@@]1(O)C(=O)COC(C)=O (stereo not given in full)
not listed: [5]
inactive: all other assays above

Cc1cccc(C)c1N(CCCc1cccnc1)C(=O)C(C)N (stereo not given)
not listed: [9]
inactive: all other assays above

CC(C)C[C@H](NC(=O)[C@@H](Cc1c[nH]c2ccccc12)NC(=O)[C@H](Cc1ccc(O)cc1)NC(=O)[C@H](CO)NC(=O)[C@H](Cc1c[nH]c2ccccc12)NC(=O)[C@H](Cc1cnc[nH]1)NC(=O)[C@@H]1CCC(=O)N1)C(=O)N[C@@H](CCCN=C(N)N)C(=O)N1CCC[C@@H]1C(=O)NCC(N)=O
not listed: [9]
inactive: all other assays above

O=S(=O)(O)Oc1ccc(C(c2ccc(OS(=O)(=O)O)cc2)c2ccccn2)cc1
not listed: [7] | [9]
inactive: all other assays above

O=C1c2ccccc2C(=O)C1c1ccc(Cl)cc1
not listed: [9]
inactive: all other assays above

Cc1ccccc1OCC(O)CNCCOc1ccc(C(N)=O)cc1 (stereo not given)
not listed: [9]
inactive: all other assays above

CC(=O)O[C@H]1C[C@@]2(C)[C@@H](C[C@@H](O)[C@H]3[C@@]4(C)CC[C@@H](O)[C@@H](C)[C@@H]4CC[C@@]32C)/C1=C(\CCC=C(C)C)C(=O)O
not listed: [9]
inactive: all other assays above

CC(C)(C)NC[C@H](O)COc1ccccc1C1CCCC1
not listed: [9]
inactive: all other assays above

CC(C)Cc1ccc([C@@H](C)C(=O)NS(C)(=O)=O)cc1
not listed: [9]
inactive: all other assays above

CC1(C)[C@@H]2CC[C@@]1(C)[C@H](OC(=O)CSC#N)C2
not listed: [9]
inactive: all other assays above

C[C@@](Cc1ccc(O)c(O)c1)(NN)C(=O)O
not listed: [9]
inactive: all other assays above

CC(C)(C)CC(=O)OCC(=O)[C@@]12OC(C)(C)O[C@@H]1C[C@H]1[C@@H]3CCC4=CC(=O)C=C[C@]4(C)[C@@]3(F)[C@@H](O)C[C@@]12C
active: [9] 13.3 µM
not listed: [5]
inactive: all other assays above

O=C(O)c1cccc(/C=C2/C[C@@H]3[C@@H](/C=C/[C@@H](O)C4CCCCC4)[C@H](O)C[C@@H]3O2)c1
not listed: [9]
inactive: all other assays above

CC(C)(C)C(=O)OCOC(=O)[C@@H]1N2C(=O)[C@@H](N=CN3CCCCCC3)[C@H]2SC1(C)C
not listed: [9]
inactive: all other assays above

CCOC(=O)C1=C[C@@H](OC(CC)CC)[C@H](NC(C)=O)[C@@H](N)C1
not listed: [9]
inactive: all other assays above

COc1cc(C[C@@H]2NCCc3cc(O)c(O)cc32)cc(OC)c1OC
not listed: [9]
inactive: all other assays above

CC[C@H](CC[C@@H](C)[C@H]1CC[C@H]2[C@@H]3CC=C4C[C@@H](O)CC[C@]4(C)[C@H]3CC[C@]12C)C(C)C
not listed: [7] | [9]
inactive: all other assays above

NC(=O)c1ccc[n+]([C@@H]2O[C@H](COP(=O)([O-])OP(=O)(O)OC[C@H]3O[C@@H](n4cnc5c(N)ncnc54)[C@H](O)[C@@H]3O)[C@@H](O)[C@H]2O)c1
not listed: [9]
inactive: all other assays above

NCCCC[C@H](NC(=O)[C@@H]1CCCN1C(=O)[C@@H]1CSSC[C@H](N)C(=O)N[C@@H](Cc2ccccc2)C(=O)N[C@@H](Cc2ccccc2)C(=O)N[C@@H](CCC(N)=O)C(=O)N[C@@H](CC(N)=O)C(=O)N1)C(=O)NCC(N)=O
not listed: [5]
inactive: all other assays above

CC[C@H]1NC(=O)[C@@H](NC(=O)c2ncccc2O)[C@@H](C)OC(=O)[C@H](c2ccccc2)NC(=O)[C@@H]2CC(=O)CCN2C(=O)[C@H](Cc2ccccc2)N(C)C(=O)[C@@H]2CCCN2C1=O
not listed: [9]
inactive: all other assays above
